Spn MK inh: S. pneumoniae mevalonate kinase inhibition; purified MK, PK/LDH-coupled NADH absorbance 340 nm; inhibition, % at 10 µM; hit rate 0.48% among 65,000;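 active = ranked among the strongest by inhibition in the single 10 µM screen, a fixed top-ranked set picked for dose follow-up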
Abs 340nm: compound absorbs light at 340 nm. 65,000 tested, under 10 active. compound absorbance at 340 nm, fold over control. AID 708. fold change at 10 µM;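 active = at 10 µM dose, initial 340 nm absorbance at least 2 fold that of control wells; inactive = change under 2 fold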;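 also: initial absorbance extrapolated from kinetic A340 decline of NADH oxidation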
DPM-DC inhibit: inhibitors of Streptococcus pneumoniae diphosphomevalonate decarboxylase | purified DPM-DC, PK/LDH coupled NADH fluorescence | calls only at 10 µM | hit rate 0.49% among 65,000 | AID 556;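 active = the 320 compounds with the highest percent inhibition in the single-dose primary screen, excluding strongly autofluorescent ones, cut at about 32% in these data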;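 also: kinetic rate of NADH fluorescence loss reporting ADP formed by the decarboxylase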
PMK inhibit: S. pneumoniae PMK inhibition. purified PMK, PK/LDH-coupled NADH absorbance 340 nm. inhibition, % at 10 µM. hit rate 0.49% among 65,000. AID 539;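 active = top-ranked compounds by inhibition in the single 10 µM screen, taking a fixed number of the strongest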;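 also: 0% = full reaction with DMSO carrier and 100% = background rate without enzyme reaction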
Fluor 339 460: intrinsic fluorescence of library compounds, ex339/em460 – biochemical, MLSMR library, data from DPM-DC assay, artefact control, profiling panel; hit rate 5.5% among 65,000; compound autofluorescence, ex339/em460 nm, NADH buffer; hits give high values; 1 = no-compound wells, NADH background; fluorescence fold increase at 10 µM;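 active = at 10 µM, mean starting fluorescence two-fold or more over control wells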;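 also: signal is the first read of a kinetic run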
NADH coupling: inhibition of NAD/NADH coupling enzymes, library profiling; hit rate 0.02% among 65,000; coupled PK/LDH NADH assays, four targets; IC50, µM (titrated, usually from 10 µM), inactives show at the highest dose inhibition;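 active = single-dose screening hits from any of four coupled enzyme assays that gave an IC50 when retested across doses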;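 also: the DPM-DC format reads NADH fluorescence rather than 340 nm absorbance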
* = called active by the depositor; i = inactive; nt = no result shown; + = active, no number. The list is not random: actives were taken first. Their share in the collection is about 6.5%.

SMILES	Spn MK inh	Abs 340nm	DPM-DC inhibit	PMK inhibit	Fluor 339 460	NADH coupling
O=C(Cc1cn2ccsc2n1)OCc1ccccc1	8	0.98	i	13	1	7%
c1ccc(Cn2nnnc2C(c2cccnc2)N2CCN(c3ccccc3)CC2)cc1 (stereo not given)	0	0.97	i	11	1	4%
O=C1CC(c2ccccc2)Cc2nc(N3CCc4ccccc43)ncc21 (stereo not given)	4	1	nt	16	3*	4%
O=C(CN1CCOCC1)OCCCC1CCCCC1	11	1	i	9	1.1	7%
OCCCc1nc2n(n1)C(c1ccccc1)C=C(c1ccc(F)cc1)N2 (stereo not given)	1	1.1	i	7	2*	7%
COc1ccc(CN(C#N)c2nc(SC)nc(N(C)C)n2)cc1	0	1	i	0	1.1	0%
O=C(c1cc2nc(-c3ccccc3)cc(-c3ccccc3)n2n1)N1CCN(C(=O)c2ccco2)CC1	9	1.1	nt	8	3.7*	9%
CN(CCc1ccccn1)S(=O)(=O)c1ccccc1F	16	1.1	i	0	1	5%
COc1cccc(CNc2nc3nc(C)cc(C)n3n2)c1	6	1	i	11	2.6*	7%
COc1ccc(-n2c3c(cc(C(=O)Nc4ccc5c(c4)C(=O)NC5=O)c2=O)C(=O)CCC3)cc1	8	1.1	i	13	1.2	7%
Cc1cc(OCC(=O)N2CCCC2)ccc1Cl	1	1	i	1	1.1	1%
O=c1cc(-c2ccccc2)c2ccc(O)c(CN3CCCCC3)c2o1	2	1.2	i	4	2.4*	5%
COC(=O)CSc1ncc(C#N)c(N)n1	6	1.1	i	0	1.2	2%
COc1cc(CN2CCN(c3cccc(C)c3C)CC2)cc(OC)c1O	51*	1.1	i	0	1.1	17%
CCOC(=O)N1CCN(C(=O)Nc2ccc3nc(C)c(C)nc3c2)CC1	8	1.1	nt	5	2.2*	7%
COc1ccc(Cn2c(CCCO)nc3ccccc32)cc1OC	5	1	i	0	1	1%
N=c1c(C(=O)NCc2ccc3c(c2)OCO3)cc2c(=O)n3ccccc3nc2n1Cc1cccnc1	4	1	i	1	1.6	2%
CCCc1nc(-c2cc3ccc(C)cc3[nH]c2=O)no1	7	1.1	nt	6	2.2*	7%
CCc1cc(=O)oc2cc(C)c(CN3CCCCC3)c(O)c12	0	1.1	i	0	1.1	0%
CCOC(=O)C1CCN(Cc2ccc(O)c(OC)c2)CC1	34	1.1	i	0	1	11%
COc1ccc(S(=O)(=O)N2CCN(C3CCCCCCC3)CC2)cc1	33	0.99	i	29*	1	5%
COc1ccc(CC(=O)N(Cc2cc3cc(OC)ccc3[nH]c2=O)C(C)C)cc1	7	1.1	i	8	2.6*	11%
CS(=O)(=O)N(CC(=O)NCCC1=CCCCC1)C1CCCCC1	6	1	i	13	1	6%
Cc1ccc2cc3cc(C(=O)NCCC(C)C)oc3nc2c1	0	1.1	nt	4	5.1*	2%
CCCCOC(=O)C1=C(C)Nc2ncnn2C1c1cccc(OC)c1OC (stereo not given)	5	0.98	i	6	1	4%
SMILES	Spn MK inh	Abs 340nm	DPM-DC inhibit	PMK inhibit	Fluor 339 460	NADH coupling
CCc1ccc(C2CC(c3cccc(OC)c3)n3nc(N)nc3N2)cc1 (stereo not given)	8	0.99	i	6	1.1	2%
COc1nc(-c2ccccc2)ccc1-c1noc(-c2cccs2)n1	0	1.1	i	4	2.2*	1%
Nc1c(S(=O)(=O)c2ccccc2)c2nc3ccccc3nc2n1/N=C/c1cccc(O)c1	10	1.1	nt	4	3.7*	7%
COc1ccc(NC(=O)COc2ccccc2)c(OC)c1	10	0.98	i	4	1	2%
CCOCCCn1c(=N)c(C(=O)NCc2ccc3c(c2)OCO3)cc2c(=O)n3cccc(C)c3nc21	12	1.1	i	10	2.7*	17%
COc1ccccc1-c1c(C)oc2cc(OC(=O)c3ccco3)ccc2c1=O	15	1.1	i	1	2.1*	14%
Cc1cc(OCC(=O)N2CCOCC2)cc2oc(=O)c3ccccc3c12	0	1	nt	0	2.9*	0%
COc1ccc(-c2ccc(-c3noc(C4CCCCC4)n3)c(OC)n2)cc1	6	1.1	nt	10	3.7*	8%
CCOC(=O)c1nn(-c2ccc3c(c2)OCO3)cc1O	0	1.1	nt	15	2.1*	8%
CCOC(=O)N1CCN(C(=O)c2cn(C)c(=O)c3c2c2ccccc2n3C)CC1	4	1.1	i	19	3.5*	12%
COc1ccc2cc3cc(C(=O)Nc4ccc5c(c4)OCCO5)oc3nc2c1	0	1.1	i	8	2.1*	7%
CN1CCc2c(sc3nc(SCC(=O)N4CCOCC4)nc(N)c23)C1	5	1.2	nt	0	2.2*	3%
C=C1CSc2nc(=O)c3c4c(sc3n21)CCC4	0	1.1	i	0	1.1	0%
CCCCC(=O)Nc1ccccc1C#N	13	1	i	10	1.1	9%
O=C(NC1CCCCC1)C(c1ccco1)N(Cc1cccnc1)C(=O)C1COc2ccccc2O1 (stereo not given)	14	0.98	i	4	1	3%
COc1ccc(-c2cn3cc(Cl)ccc3n2)cc1OC	0	1.1	nt	5	4.8*	3%
Cc1ccc(CN2CCSc3ccc(C(=O)N4CCN(c5ncccn5)CC4)cc32)cc1	2	1	nt	3	4.9*	3%
COCCn1c(SCC(=O)N2CCN(c3ccccc3)CC2)nc2c(c1=O)SC(C)C2 (stereo not given)	0	1.2	i	18	1	6%
Cc1ccc(-c2nc(NC(=O)CSc3nnc(C)s3)ns2)cc1	3	1	i	7	1.1	3%
COc1ccc(-c2oc3ncn4nc(Cc5ccccc5)nc4c3c2-c2ccc(OC)cc2)cc1	2	1.1	nt	0	2.4*	1%
CCOc1cc2oc(=O)c3c(c2cc1Cl)CCC3	0	1	i	4	1.5	2%
Cn1c(=O)c2c(nc(SCCCO)n2Cc2ccccc2Cl)n(C)c1=O	9	0.99	i	11	1.1	2%
Nc1nc2sc3c(c2cc1C(=O)N1CCOCC1)CCCC3	28	1	nt	1	2.2*	15%
Cc1cc(C)c2c(n1)nn1c(NCCCn3ccnc3)cc(C)nc21	10	0.98	nt	9	3.9*	10%
COCCNC(=O)c1cc2c(=O)n3cccc(C)c3nc2n(Cc2ccncc2)c1=N	0	1.1	nt	13	3.9*	7%
COc1cccc(/C=N\n2c(C)nnc2C)c1OC	5	1	+	0	1.1	16%

Screening results (PubChem)
